Data from PubChem BioAssay (EPA / NIEHS).
Inconclusive results are not listed. Active and inactive are the calls of the source. The calls were made as follows, unless noted: active = hit-call score of the fitted dose curve at least 0.9, where 1 is the maximum; inactive = score below 0.9.

Assays:
[1] = CCTE_Mundy_HCI_Cortical_NOG_BPCount: CCTE's Neurite Outgrowth Assay in rat cortical cells for Branch Point Count, Mundy Lab (AID 2284237)
Outline: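 Measured 50.33 h after dosing, this morphology endpoint uses rat primary cortical cultures labelled for betaIII-tubulin. Branch points are quantified by high-content imaging, with DMSO as negative control and baseline.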

[2] = CCTE_Mundy_HCI_hNP1_Casp3_7: CCTE's Caspase-Glo 3/7 Assay in human neuroprogenitor cells for Apoptosis, Mundy Lab (AID 2284240)
Outline: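 Apoptosis is scored by activated caspase-3/7 luminescence in WA09-derived neural progenitor cells, measured 26.5 h after chemical dosing. Values represent gain of signal relative to DMSO vehicle.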

[3] = CCTE_Mundy_HCI_hNP1_CellTiter: CCTE's Cell Titer-Glo 2 Assay in human neuroprogenitor cells for Viability, Mundy Lab (AID 2284241; active = hit-call score of the fitted dose curve at least 0.9, where 1 is the maximum)
Outline: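 Human neural progenitor cells (hNP1, WA09-derived) were plated on poly-L-ornithine/laminin and grown 40 to 44 hours at 37 °C, 5% CO2 before chemical addition. Twenty-four hours later, ATP was measured by CellTiter-Glo luminescence; loss of signal versus DMSO indicates reduced viability.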

[4] = CCTE_Mundy_HCI_Cortical_Synap_Neur_Matur_NeuronCount: CCTE's Synaptogenesis and Neurite Maturation Assay in rat cortical cells for Neuron Count, Mundy Lab (AID 2284242; active = hit-call score of the fitted dose curve at least 0.9, where 1 is the maximum)
Outline: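 Measured at DIV 12: fluorescently labelled neurons (Hoechst nuclei, MAP2) in rat primary cortical cultures, counted by high-content imaging. AraC suppressed glia from DIV 5; DMSO served as negative control.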

Measured: outcome

C[N+]1(C)CCCCC1
inactive: [1] | [2]

COP(=O)(NC(C)=O)SC (stereo not given)
inactive: all assays above

S=C1NCCN1
inactive: all assays above
